# Assay outcomes from PubChem.
# This is a sample that favours compounds with a hit; in the whole collection about 8.8% have one here.
# HT1080 IDH1KD tx: HT-1080 IDH1 knockdown cell toxicity (counter line). HT-1080 IDH1 knockdown viability, ATP luminescence, 48 h. hit rate 2% among 360,000. Potency, µM (titrated, usually from 46.1 µM), for inactives: top-dose activity, negative = toxicity, actives largely listed as cytotoxic;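 further: potency means the concentration at half of the fitted maximal effect; 0% = DMSO wells and -100% = cell-free medium wells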
#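 IDH1KD HT-1080 cells, 750/well, RPMI + 5% FBS; compound pinned after 2 h settling; 48 h, 37 °C; CellTiter-Glo luminescence; % activity normalised to DMSO and no-cell wells; curves fitted, classed by r2 and efficacy.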
# KB-3-1 tox: kills parental KB-3-1 adenocarcinoma cells | KB-3-1 viability, CellTiter-Glo ATP luminescence, 72 h | Potency, µM (top dose mostly 46.1 µM), actives largely listed as cytotoxic | hit rate 1.4% among 400,000 | AID 1347075; further: potency means the concentration at half of the fitted maximal effect; nearly all actives have a fitted effect of over 60% in size
#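 Parental KB-3-1 adenocarcinoma cells in phenol-red-free DMEM with 10% FBS were pin-treated with compounds at several concentrations, incubated 72 h at 37 °C, and viability read by CellTiter-Glo luminescence; concentration-effect curves were fitted after normalization.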
# KB-V1 cytotox: kills drug-selected multidrug resistant KB-V1 cells. Potency, µM (doses to about 46.1 µM), usual class: cytotoxic. AID 1347076. KB-V1 MDR cells viability, CellTiter-Glo, 72 h. hit rate 3.4% among 400,000; further: potency means the concentration at half of the fitted maximal effect; nearly all actives have a fitted effect of over 60% in size
#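 KB-V1 MDR subline cells in DMEM (phenol-red free, 10% FBS) exposed to compounds in qHTS concentration series for 72 h at 37 degrees C. Viability read by CellTiter-Glo luminescence; concentration-effect curves fitted after normalization and correction.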
# HT1080-NT tox: kills 2HG-producing HT-1080-NT fibrosarcoma cells; HT-1080-NT fibrosarcoma viability, CellTiter-Glo ATP luminescence, 48 h; Potency, µM (top dose mostly 46.1 µM), inactives show at the highest dose activity, negative = less viability, most hits filed as cytotoxic; hit rate 1.6% among 360,000; AID 686970;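 further: NT is the 2HG producing partner of a matched IDH1 knockdown line; potency means the concentration at half of the fitted maximal effect; 0% = DMSO-treated cells and -100% = media-only wells without cells; nearly all actives have a fitted effect of over 55% in size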
#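 HT-1080-NT; 750 cells/well; 5% FBS RPMI; 48 h compound, 37 degrees C; CellTiter-Glo luminescence; curve fitting and curve-class assignment.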
# IL1B secr inh: inflammasome signaling inhibition, IL-1 beta readout; THP-1 LPS/ATP IL-1B secretion, AlphaLISA, 16 h; active compounds read low; activity change, % at 57.5 µM; hit rate 4.7% among 360,000; AID 743279; in the data active means activity change below about -50%; inconclusive means mostly about -30% to -49%
#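 Secreted IL-1B measured by AlphaLISA bead assay after 16 h compound exposure of THP-1 cells; compounds (final up to 57.5 uM) added 1 h before LPS (250 ng/mL) and ATP (1.25 mM) stimulation; lower signal means less secretion.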
# * marks the source's active call; other numbers are inactive results; i = inactive; ? = inconclusive; . = no result shown. Unless noted, the call rests on the fitted dose curve; in most records, active means well fitted curve in the direction sought with a large enough effect; inconclusive means small, poorly fitted or top-dose-only effect, or another doubt; inactive means no such curve, though single readings can be large; an effect the other way counts as inactive or inconclusive. Unless noted, on the % scale 0 is the no-effect control and ±100 the full control effect.
SMILES,HT1080 IDH1KD tx,KB-3-1 tox,KB-V1 cytotox,HT1080-NT tox,IL1B secr inh
COC(=O)Cc1ccc(NC(=S)NCCSc2ccc(Cl)cc2)cc1,-12%,i,i,3%,-57*
CN(C)c1ccc(/C=C\C=C/c2ccnc3ccccc23)cc1,.,0.92µM*,i,.,.
CC(C)OC(=O)c1cn(-c2ccccc2)nc1-c1ccc2c(c1)OCCO2,-22%,i,7.3µM*,-12%,?
COc1ccc(C(=O)NC(=S)Nc2ccc(CN3CCOCC3)cc2)cc1Cl,-1%,i,i,-3%,-11
O=C(NCCc1cccnc1)c1cc(COc2ccc(F)cc2Cl)on1,15µM*,i,?,?,-21
Cc1ccc(S(=O)(=O)N2CCCCC2)cc1NC(=O)Cn1ncc(Cl)c(Cl)c1=O,15µM*,?,i,21µM*,-102*
COc1ccc(C2=NOC(C(=O)NCc3cccs3)C2)cc1 (stereo unspecified),5.2µM*,6.5µM*,2.9µM*,?,36
CCCn1nc(NC(=O)c2ccccn2)c2cc3cc(C)ccc3nc21,3%,?,i,12%,-63*
O=C(Nc1ccc(C(=O)NCCCN2CCN(c3ccccc3)CC2)cc1)C1=CSCCO1,-22%,i,i,-16%,5
Nc1cc(S(=O)(=O)N2CCOCC2)ccc1N1CCCCC1,-13%,i,i,0%,-8
Cc1ccc2cc(COC(=O)C3CCCO3)c(=O)[nH]c2c1 (stereo unspecified),14%,?,12µM*,4%,8
O=C(c1cnc2cc(-c3ccccc3)nn2c1)c1cc([N+](=O)[O-])ccc1O,.,?,i,.,.
C=CCOc1c(Br)cc(/C=N/Nc2ccc(C(=O)O)cc2)cc1OCC,-25%,i,i,-20%,17
CC1(C)C(N(O)C(=O)Nc2ccc(Cl)cc2)N(c2ccc(Cl)cc2)C(=O)N1CC(=O)NN (stereo unspecified),?,i,i,-35%,-53*
CCOC(=O)c1ccc(N2C(=O)Cc3cc(OCC)c(OCC)cc3C2c2ccccc2)cc1 (stereo unspecified),.,?,i,.,.
Clc1ccccc1-c1nnc2sc(C3COc4ccccc4O3)nn12 (stereo unspecified),?,i,16µM*,-2%,?
COC(=O)[C@]1(Cc2ccccc2)N[C@H](CN(C)S(=O)(=O)c2ccc(C(C)(C)C)cc2)[C@@H]2C(=O)N(Cc3ccccc3)C(=O)[C@@H]21,-1%,i,i,-3%,-22
Cc1[nH]n(-c2ccccc2)c(=O)c1/C=N/Nc1nncc(-c2ccccc2)n1,0.79µM*,7.3µM*,?,1.3µM*,40
CC(C)C[C@H]1COCCS(=O)(=O)N1Cc1ccc(Cl)c(Cl)c1,4%,i,i,0%,-29
CO/N=C/c1ccc(N2CCN(C(=O)c3ccc(F)cc3)CC2)c([N+](=O)[O-])c1,-13%,i,16µM*,6%,-8
Cc1cccnc1C(NC(=O)C1CCN(CCOc2ccc(F)cc2)CC1)c1ccc(Cl)cc1 (stereo unspecified),16µM*,i,i,?,-69*
COc1cc(Cl)c(S(=O)(=O)N2CCCC2)cc1Cl,-4%,i,i,-12%,7
COc1cccc(Nc2nc3ccccc3nc2NS(=O)(=O)c2ccc(NC(C)=O)cc2)c1,-9%,i,i,-7%,0
Cc1ccc(-c2nc(N/N=C/c3cccc([N+](=O)[O-])c3)c3ccccc3n2)cc1,11%,i,i,-2%,13
CCOC(=O)Cc1cc(-c2ccc(F)cc2)nc2ccc3ccccc3c12,-6%,i,i,-6%,12
SMILES,HT1080 IDH1KD tx,KB-3-1 tox,KB-V1 cytotox,HT1080-NT tox,IL1B secr inh
O=C(NCc1nnnn1-c1ccc(F)cc1)c1ccc([N+](=O)[O-])o1,12µM*,18µM*,?,?,-97*
Nc1ccc(C(=O)C(=O)c2ccccc2)cc1,15%,i,i,-7%,-18
CCCCc1nc(NCCNC(=O)c2ccco2)c(C#N)c2c1CSC(C)(C)C2,-3%,i,2.3µM*,-2%,-5
O=C(NCCc1ccccc1)C(=O)NCC1OCCCN1S(=O)(=O)c1cccs1 (stereo unspecified),5%,i,i,20%,-16
CC(CC(=O)Nc1nnc(CC(C)(C)C)s1)c1ccccc1 (stereo unspecified),3%,i,i,9%,32
COC(=O)c1ccc(C(C(=O)NCc2ccccc2)N(Cc2ccco2)C(=O)c2cnccn2)cc1 (stereo unspecified),-3%,i,i,-3%,-59*
